The source made the active and inactive calls. Rule for the calls: active = hit-call score of the fitted dose curve at least 0.9, where 1 is the maximum; inactive = score below 0.9.
read-out: Cytochrome P450 2C19 (Homo sapiens) (UniProt P33261); experiment: LTEA_HepaRG_CYP2C19: Life Technologies and Expression Analysis (LTEA) Assay for CYP2C19 using HepaRG (AID 2283482); conditions: mRNA level, 48 h; actives raise or lower the signal
Protocol: LTEA_HepaRG is a cell based, multiplexed-readout assay that uses HepaRG, a human liver cell line, with measurements taken at 48 hours after chemical dosing on a 96-well plate.LTEA_HepaRG_CYP2C19 is one of 102 assay component(s) measured in the LTEA HepaRG cell culture assay. It is a marker of NR mediated metabolism.Data from the assay component LTEA_HepaRG_CYP2C19 was analyzed into 1 endpoint. This assay endpoint, LTEA_HepaRG_CYP2C19, was analyzed with bidirectional fitting relative to DMSO as the negative control and baseline of activity. Using a type of inducible reporter, measures of mRNA induction for gain or loss-of-signal activity can be used to understand regulation of transcription factor activity. To generalize the intended target to other relatable targets, this assay endpoint is annotated to the cyp intended target family, where the subfamily is xenobiotic metabolism.
A total of 1060 chemcials from the ToxCast library were tested in eight-point concentration-response experiments. Cell culture and cytotoxicity assays were conducted at Thermo Fisher Scientific's Custom Services facility (Madison, WI). A single lot of human HepaRG cells (Thermo Fisher Scientific, Frederick, MD) was used for the cell culture experiments. 96-well format collagen type I coated plates of human HepaRG cells were prepared using established methods. Briefly, cryopreserved HepaRG cells were thawed, plated at a density of approximately 100,000 cells/well in HepaRG Thaw, Plate, and General Purpose media (HPRG770, Thermo Fisher Scientific), and incubated for 48 hours. 0.5% DMSO was selected as vehicle control to balance the requisite need of DMSO in HepaRG cultures to maintain differentiation (for example, baseline metabolism, proportions of hepatocytes vs. cholangiocytes), while enabling further hepatic receptor pathway activation (for example, PXR and CAR) in response to chemical exposure. 48 hours after plating, the culture medium was replaced with HepaRG Serum-Free Incudtion Media. Cells were exposed to each test chemical in duplicate and maintained in CO2 incubators for another 48 hours. Chemical plates were thawed to room temperature and 200x concentrations of treatment groups were prepared. 8-point conentration-reponse curves were made with the highest exposure at 100 uM, followed by half-log dilutions, all in 0.5% DMSO. Each test plate contained variouse controls, induction positive controls (1mM phenobarbital), cytotoxicity positive controls ([…] aflatoxin B1), vehicle controls (0.5% DMSO), and total lysis controls (0.5% DMSO). Cell morphology images were taken using an Essen IncuCyte FLR automated microscope, with six 96-well plates imaged in about 24 minutes. Images were captured and exported and JPEG files. Spent culture media was transfered to black-well plates for the LDH assay, and remaining media was sorted at -80 C for later use. Cells were treated with RLT buffer and frozen until shipped for gene expression analysis. Total RNA was isolated from the cell suspension in 75 uL of Buffer RLT (Qiagen, Germantown, MD 20874) by Quintiles/Expression Analysis (Durham, NC) using a custom isolation procedure. Total RNA from each plate well was transferred to a preamplification plate. Fluidigm's 96.96 Dynamic ArrayTM (Fluidigm, Amsterdam, the Netherlands) technology was used for gene expression analyses by quantitative reverse transcription polymerase chain reaction (qRT-PCR, performed by Quintiles/Expression Analysis, Durham, NC)89. Standard TaqManTM Assays (Applied Biosystems/ThermoFisher Scientific, Foster City, CA) were used to assess the expression of 93 genes selected based on their selectivity and sensitivity to important hepatic receptors known to be modulated by environmental chemicals; importance in human hepatocyte functionality; and hepatotoxicity. […]

Chain of Cytochrome P450 2C19 (Homo sapiens) (P33261 whole entry, looked up): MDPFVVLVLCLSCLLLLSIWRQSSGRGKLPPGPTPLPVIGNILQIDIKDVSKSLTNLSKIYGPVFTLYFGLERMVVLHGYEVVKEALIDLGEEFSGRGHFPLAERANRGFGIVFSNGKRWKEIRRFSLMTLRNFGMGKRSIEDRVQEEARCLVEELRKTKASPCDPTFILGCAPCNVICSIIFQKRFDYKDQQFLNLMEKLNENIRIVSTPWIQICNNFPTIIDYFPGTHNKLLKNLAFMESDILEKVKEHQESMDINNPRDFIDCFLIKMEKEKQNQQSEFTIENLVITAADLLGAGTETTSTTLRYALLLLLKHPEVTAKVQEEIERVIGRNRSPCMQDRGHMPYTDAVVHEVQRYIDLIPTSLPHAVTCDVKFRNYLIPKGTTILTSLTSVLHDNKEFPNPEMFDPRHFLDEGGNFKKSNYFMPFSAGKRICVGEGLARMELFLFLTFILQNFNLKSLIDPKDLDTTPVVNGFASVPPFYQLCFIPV

Structure (SMILES)	outcome	AC50
O=[N+]([O-])c1ccccc1	inactive	–
ClC(Cl)(Cl)c1ccccc1	inactive	–
CCCN(CCC)c1c([N+](=O)[O-])cc(C(C)C)cc1[N+](=O)[O-]	–	9.77 µM (active)
Nc1cc2c3c(c1)C(c1ccccc1)=N[C@@H](NC(=O)c1cccnc1)C(=O)N3CC2	–	9.8 µM (active)
Cc1ccc(N)cc1N	inactive	–
[N-]=[N+]=[N-]	inactive	–
CCOS(=O)(=O)OCC	inactive	–
CCCCc1ccccc1	inactive	–
CCOc1ccc(C(C)(C)COCc2cccc(Oc3ccccc3)c2)cc1	–	4.25 µM (active)
CCOP(=S)(OCC)SCSCC	–	11.2 µM (active)
CCC1(c2ccccc2)C(=O)N=C(O)NC1=O (stereo not given)	–	63.6 µM (active)
c1ccc2c(c1)Nc1ccccc1S2	–	50 µM (active)
Cc1cccc(N)c1	inactive	–
OCC1CO1 (stereo not given)	inactive	–
CCC(C)(C)c1ccc(O)cc1	inactive	–
c1cc2c3c(cccc3c1)CC2	inactive	–
c1nc[nH]n1	inactive	–
ClC(Cl)c1ccccc1	inactive	–
COCCOCCO	–	2.31 µM (active)
CCNc1nc(Cl)nc(NC(C)(C)C)n1	–	2.46 µM (active)

Structure (SMILES)	outcome	AC50
c1ccc(OP(Oc2ccccc2)Oc2ccccc2)cc1	inactive	–
CC(Cl)(Cl)C(=O)O	inactive	–
CCCCN(CCCC)N=O	inactive	–
Nc1ccc(Cl)cc1	inactive	–
Nc1ccc2ccccc2c1	–	26.7 µM (active)
O=P(Oc1ccccc1)(Oc1ccccc1)Oc1ccccc1	–	2.95 µM (active)
CCOP(=S)(Oc1ccc([N+](=O)[O-])cc1)c1ccccc1 (stereo not given)	–	6.06 µM (active)
CCCCCCCc1ccc(O)cc1	inactive	–
O=C(O)C(Cl)Cl	inactive	–
Cc1ccc([N+](=O)[O-])cc1C	inactive	–
CN(C)C(=O)Cl	inactive	–
ClC1=C(Cl)C2(Cl)C3C(Cl)C(Cl)CC3C1(Cl)C2(Cl)Cl (stereo not given)	–	2.42 µM (active)
CCOC(=O)c1ccccc1C(=O)OCC	inactive	–
O=C(O)C1C(C(=O)O)C2(Cl)C(Cl)=C(Cl)C1(Cl)C2(Cl)Cl (stereo not given)	inactive	–
CCCCN(CCCC)SN(C)C(=O)Oc1cccc2c1OC(C)(C)C2	–	16.7 µM (active)
CC(C)(C)OOC(C)(C)C	inactive	–
CSC(C)(C)C=NO	inactive	–
CC(Cc1ccc(OCC(=O)O)cc1)NCC(O)c1csc(C(F)(F)F)n1 (stereo not given)	inactive	–
O=[N+]([O-])c1ccc(Cl)c(Cl)c1	inactive	–
CCN(CC)c1ccccc1	inactive	–

Reference: PubChem BioAssay (EPA / NIEHS)
